Test results reported in PubChem BioAssay (Tox21).
Inconclusive results are not listed. Calls of active or inactive are those of the source. Unless noted, calls come from the whole dose curve; as a rule, active = well fitted curve in the direction sought with a large enough effect in the repeat runs; inconclusive = weak or mixed curves; inactive = no such curve, though single readings can be large; an effect the other way counts as inactive or inconclusive.

What was measured:
[1] = qHTS assay to identify small molecule agonists of the progesterone receptor (PR) signaling pathway - cell viability counter screen (AID 1346799; calls by dose curve; note: nearly all actives have a fitted effect of over 45% in size; note: potency is the fitted concentration of half-maximal effect)
How it was run: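 PR-UAS-bla HEK293T cells, 3,000 per well in medium with 2% charcoal-stripped FBS, were preincubated 6 hr at 37C, then exposed to compounds for 16 hr; viability was read as CellTiter-Glo luminescence after 30 min at room temperature.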

[2] = qHTS assay to identify small molecule antagonists of the TGF-beta/Smad signaling pathway - cell viability counter screen (AID 1346824); note: nearly all actives have a fitted effect of over 50% in size; note: potency is the fitted concentration of half-maximal effect
How it was run: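 Cytotoxicity counter-screen run in the same wells as the beta-lactamase Smad reporter read: CellTiter-Glo luminescence after 30 min at room temperature. HEK 293T SBE-bla cells had 5 hr compound exposure at 37 C with TGF-beta1 (0.25 ng/mL stock).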

[3] = qHTS assay to identify small molecule agonists of the TGF-beta/Smad signaling pathway (AID 1346859; active = well fitted activation curve with a large enough effect in the signal ratio in the repeat runs, not every such curve was filed as active; the % refers to the signal ratio; note: series mostly up to about 77 µM)
How it was run: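 HEK 293T cells stably carrying a beta-lactamase reporter driven by the Smad binding element were seeded overnight, exposed to DMSO-dissolved compounds for 5 hr at 37 C, 5% CO2, then loaded with FRET substrate for 2 hr at room temperature.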

[4] = molecular target: Thyrotropin-releasing hormone receptor (Homo sapiens) (UniProt P34981); experiment: qHTS assay to identify small molecule antagonists of the thyrotropin-releasing hormone receptor (TRHR) signaling pathway (AID 1346877; active = well fitted inhibition curve with a large enough effect in the repeat runs, not every such curve was filed as active; note: potency is the fitted concentration of half-maximal effect)
Chain of Thyrotropin-releasing hormone receptor (Homo sapiens) (P34981 whole entry, looked up): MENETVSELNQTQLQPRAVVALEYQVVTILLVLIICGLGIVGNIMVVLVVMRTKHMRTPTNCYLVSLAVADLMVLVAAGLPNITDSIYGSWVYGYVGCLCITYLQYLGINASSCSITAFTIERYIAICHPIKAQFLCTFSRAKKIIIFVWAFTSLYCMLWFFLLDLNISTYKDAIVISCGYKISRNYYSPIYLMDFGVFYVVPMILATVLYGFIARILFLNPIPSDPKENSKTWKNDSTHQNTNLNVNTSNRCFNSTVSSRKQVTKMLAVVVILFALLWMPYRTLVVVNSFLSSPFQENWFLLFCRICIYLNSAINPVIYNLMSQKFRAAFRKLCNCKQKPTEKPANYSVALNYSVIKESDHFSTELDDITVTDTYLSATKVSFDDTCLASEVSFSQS
How it was run: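 In this cell-based calcium flux format, HEK293 cells expressing TRHR received test compound for 5 min before the agonist TRH (1 nM final). Dye loading lasted 2 h at 37 °C.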

[5] = molecular target: Thyrotropin-releasing hormone receptor (Homo sapiens) (UniProt P34981); experiment: qHTS assay to identify small molecule agonists of the thyrotropin-releasing hormone receptor (TRHR) signaling pathway (AID 1346891; calls by dose curve; note: potency is the fitted concentration of half-maximal effect; for activation: series mostly up to about 58 µM)
How it was run: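 TRHR-expressing HEK293 cells were plated 18 h at 37 °C/5% CO2, loaded with calcium dye 2 h at 37 °C, then given compound in DMSO; fluorescence was read kinetically for 3 min at 1 s intervals.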

[6] = Human pregnane X receptor (PXR) small molecule agonists, qHTS cell viability counter screen (AID 1346977); note: nearly all actives have a fitted effect of over 50% in size; note: potency is the fitted concentration of half-maximal effect
How it was run: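 PXR-Luc HepG2 cells in medium with 5% charcoal-stripped FBS were pre-incubated 5hr, then exposed to compounds for 24hr at 37C. Viability was read in the same wells by CellTiter-Fluor fluorescence, reagent added after 23hr with a 1hr incubation.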

[7] = qHTS assay to identify small molecule agonists of the TGF-beta/Smad signaling pathway - cell viability counter screen (AID 1346829); note: nearly all actives have a fitted effect of over 45% in size; note: potency is the fitted concentration of half-maximal effect; for activity change, negative = cytotoxicity: top concentration of the series differs between compounds
How it was run: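 Luminescence from CellTiter-Glo, read after a 30 min room-temperature incubation, gives cell viability of SBE-bla HEK 293T cells treated 5 hr with compounds at 37 C.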

[8] = qHTS assay to identify small molecule antagonists of the progesterone receptor (PR) signaling pathway - cell viability counter screen (AID 1346798); note: nearly all actives have a fitted effect of over 50% in size; note: potency is the fitted concentration of half-maximal effect; for activity change, negative = cytotoxicity: series mostly up to about 92 µM
How it was run: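 PR-UAS-bla HEK293T cells in medium with 2% charcoal-stripped FBS were treated with compounds plus R5020 for 16 hr at 37C. Cell viability was then read by CellTiter-Glo luminescence after 30 min at room temperature in the same wells.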
% is set by controls: 0 for no effect and ±100 for the full control effect.

CCc1nn(C)c(C(=O)NCc2ccc(C(C)(C)C)cc2)c1Cl
active: Potency [1] 54.5 µM | Potency [2] 0.389 µM | Potency [6] 10.9 µM
inactive: outcome [3] | Potency [4] | Potency [5]

CCCN(CCC)CCc1c[nH]c2ccccc12
inactive: Potency [2] | Potency [7] | outcome [3] | Potency [4] | Potency [5]

COc1cccc2c1C(=O)c1c(O)c3c(c(O)c1C2=O)C[C@@](O)(C(=O)CO)CC3OC1CC(N2CCOC(OC)C2)C(O)C(C)O1 (stereo not given in full)
active: Potency [8] 0.266 µM | Potency [6] 0.168 µM
inactive: Potency [2] | Potency [7]

[CH3][Hg][Cl]
inactive: Potency [8] | Potency [2] | Potency [7]
active: Potency [4] 30.1 µM | Potency [5] 17.3 µM

COC(=O)N(C(=O)N1CO[C@@]2(C(=O)OC)Cc3cc(Cl)ccc3C2=N1)c1ccc(OC(F)(F)F)cc1
inactive: Potency [2] | Potency [7] | outcome [3] | Potency [6]

CC1(C)CC/C(=C/c2ccc(Cl)cc2)C1(O)Cn1cncn1 (stereo not given)
inactive: Potency [2] | Potency [7] | Potency [4] | Potency [5] | Potency [6]

Oc1ccc(C2(c3ccc(O)cc3)c3ccccc3-c3ccccc32)cc1
active: Potency [8] 48.6 µM
inactive: Potency [2] | outcome [3] | Potency [4] | Potency [5]

CCCN(CCC)c1c([N+](=O)[O-])cc(S(N)(=O)=O)cc1[N+](=O)[O-]
active: Potency [7] 58.6 µM | Potency [6] 50.1 µM

C[CH2][Hg][N]1C(=O)C2C(C1=O)C1(Cl)C(Cl)=C(Cl)C2(Cl)C1(Cl)Cl (stereo not given)
active: Potency [8] 14.6 µM
inactive: activity change, negative = cytotoxicity [7] 0.501% [at 15.8 µM]

Oc1ccc(C(=C(Cl)Cl)c2ccc(O)cc2)cc1
inactive: Potency [2] | outcome [3]

N#CCCC(Br)(C#N)CBr (stereo not given)
inactive: Potency [1] | Potency [2] | Potency [7] | outcome [3]

CC(=O)O[C@H]1CC[C@@]2(C)C(=CC[C@@H]3[C@@H]2CC[C@]2(C)C(=O)CC[C@@H]32)C1
active: Potency [8] 68.6 µM
inactive: Potency [2] | Potency [7] | outcome [3] | Potency [6]

CCOCCOC(C)=O
inactive: outcome [3] | Potency [4] | Potency [5] | Potency [6]

NC(=O)CCl
inactive: Potency [1] | Potency [2] | outcome [3] | Potency [4] | Potency [5] | Potency [6]

O=S(=O)(c1ccc(Cl)cc1)c1ccc(Cl)cc1
inactive: Potency [2] | Potency [7] | outcome [3] | Potency [6]

CC(C)(O)c1cnn2c(-c3ccc(F)c(-c4c(F)cccc4C#N)c3)cnc2n1
inactive: Potency [2] | Potency [7] | Potency [4]

O=C(O)COc1nc(Cl)c(Cl)cc1Cl
inactive: Potency [2] | Potency [4] | Potency [5] | Potency [6]
active: Potency [1] 27.9 µM

CC1(c2ccc(Oc3ccccc3)cc2)OC(=O)N(Nc2ccccc2)C1=O (stereo not given)
inactive: Potency [7] | outcome [3] | Potency [4] | Potency [5]
active: Potency [6] 27.5 µM

CS(=O)(=O)c1ccc(C(=O)C2C(=O)CCCC2=O)c([N+](=O)[O-])c1
inactive: Potency [2] | Potency [5] | Potency [6]

C[C@]12CC[C@H]3[C@@H](CCC4=CC(=O)CC[C@@]43C)[C@@H]1CC[C@@H]2O
inactive: Potency [2] | Potency [7] | outcome [3] | Potency [6]

COc1cc(C=O)cc2c1[C@H](COC(N)=O)[C@]1(OC(C)=O)ON2C[C@H]2[C@@H]1N2C(C)=O
inactive: Potency [2] | Potency [7] | outcome [3] | Potency [4] | Potency [5]
active: Potency [6] 1.93 µM

c1cc[c]([Sb]([c]2ccccc2)[c]2ccccc2)cc1
inactive: Potency [2] | Potency [7] | Potency [4] | Potency [5] | Potency [6]

O=C(CBr)c1ccc(O)cc1
inactive: Potency [2] | Potency [7] | outcome [3] | Potency [4] | Potency [5] | Potency [6]
